The campaign covered roughly 370,000 compounds. About 4,800 (1.3%) were called active.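 Rule for the calls: active = inhibition above about 21% made by adding two undisclosed values (limit read from the data); inactive = the rest.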 Many of the other results were omitted from the sample, so actives are more common in it than they were.

In PubChem BioAssay AID652257 (The Scripps Research Institute Molecular Screening Center, 2013) one finds inhibition data, which are given here for 29 molecules.

The target of this experiment is Protein arginine N-methyltransferase 1 (Homo sapiens) (UniProt Q99873). Nature of the experiment: PRMT1 methyltransferase inhibitors, primary screen, biochemical, fluorescence polarization (AID 652257). The following applies: recombinant PRMT1, activity-based probe fluorescence polarization; at 2.79 µM; hits give high values.
Sequence of Protein arginine N-methyltransferase 1 (Homo sapiens) (Q99873 whole entry, looked up): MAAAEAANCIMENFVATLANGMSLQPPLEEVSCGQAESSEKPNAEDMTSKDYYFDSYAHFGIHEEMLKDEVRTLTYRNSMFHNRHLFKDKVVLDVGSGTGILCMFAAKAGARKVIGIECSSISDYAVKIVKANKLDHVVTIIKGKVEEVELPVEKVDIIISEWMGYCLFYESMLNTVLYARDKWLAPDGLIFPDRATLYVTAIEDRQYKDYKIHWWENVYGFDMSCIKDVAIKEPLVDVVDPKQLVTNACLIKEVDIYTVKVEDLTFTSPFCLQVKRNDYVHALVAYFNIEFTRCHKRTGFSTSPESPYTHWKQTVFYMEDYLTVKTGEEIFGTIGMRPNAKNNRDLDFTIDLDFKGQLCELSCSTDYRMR
`COc1ccc2c(c1)NP(=S)(c1ccccc1)N2` (centres undefined): the inhibition is 14.7% (inactive). For the molecule `CC(=O)c1c(O)n(C2CCCCCC2)c(=O)[nH]c1=O`, the inhibition was 23.2% (active).

For `CC1C2Cn3c(nc4ccccc43)C1N(C)O2` (centres undefined), the inhibition is 1% (inactive). In the case of `Clc1ccc([C@@H]2CC3CCC2N3)cn1` (some centres undefined) it was -1.63% (inactive); in that of `COc1cc(OC)cc(C(=O)NCCN2CCC3(CC2)C(=O)NCN3c2ccccc2)c1`, 1.49% (inactive). The figure for `O=C1N=c2ccccc2=C/C1=C\c1c(O)[nH]c(=S)[nH]c1=O` is 51.8% (active); for `C=CCN1C(=O)NC(=O)/C(=C/c2ccc(OCC(=O)Nc3ccc(C)cc3)cc2)C1=O` it is 2.43% (inactive); for `CO[C@H]([C@H](C)/C=C/N(C)C=O)[C@@H](C)C(=O)CC[C@H](C)[C@H](O)[C@H](C)[C@H]1OC(=O)/C=C/C(C)=C/[C@H](O)[C@H](OC)C[C@@H]2C=CC[C@@H](C[C@H](OC)[C@@]3(CO3)[C@@H](OC)C[C@@H](OC)[C@@H]1C)O2` it is 1.29% (inactive).

In the case of `COP(=O)(Sc1ccccc1)C(Cc1ccccc1)NC(=O)OCc1ccccc1` (centres undefined), the inhibition is 15.9% (inactive). The figure for `COc1ccccc1N=Nc1c(O)[nH]c(=S)[nH]c1=O` is -3.43% (inactive); for `CC(=NCC1CCCO1)c1c(O)n(-c2ccccc2)c(=O)[nH]c1=O` (centres undefined) it is -2.12% (inactive). On to `c1ccc(N2Cc3ccccc3-n3nncc3C2)nc1`, for which the inhibition was -1.49% (inactive). In the case of `CC(C)c1ccc(O)c(CN2CCN(c3ccccc3)CC2)c1` it was -1.49% (inactive); in that of `CCOC(=O)CC(SP1(=S)OCC2(CCCCO2)C(C2CCCCO2)O1)C(=O)OCC` (centres undefined), 55.3% (active); in that of `CCN(CC)C(=O)[C@@H]1C=C2c3cccc4[nH]c(Br)c(c34)C[C@H]2N(C)C1`, 9.48% (inactive). In the case of `COc1ccc(CCn2c(O)c(C=NC3CC3)c(=O)[nH]c2=O)cc1OC` it was 0.57% (inactive). In the case of `O=C(COC(=O)Cc1ccccc1)Nc1ccc(F)cc1` it was -1.27% (inactive). As to `O=C(N/N=C/c1c(O)n(C2CC2)c(=S)[nH]c1=O)c1ccccc1`, the inhibition was 3.82% (inactive). In the case of `Cc1cc(N2CCNC[C@@H]2C)ccc1N1CC[C@H](O)C1` it was 49.5% (active).

On to `CCCOC(=O)C1C2c3ccccc3C(c3ccccc32)C1C(=O)O` (centres undefined), for which the inhibition was -2.66% (inactive). In the case of `Oc1cc2c(cc1CN1CCN(c3ccccc3)CC1)OCO2` it was 24.3% (active); in that of `CN1CCC(N(C)Cc2cccnc2)CC1`, 11.7% (inactive). The figure for `Cc1cc(N2C(=O)C3CCCN3C2c2ccc(Cl)c(Cl)c2)no1` (centres undefined) is 1.57% (inactive); for `ClC(Cl)(Cl)c1ccccc1` it is -1.08% (inactive); for `COP(=O)(OC)C(NC(=O)c1ccc(C)cc1)C(Cl)(Cl)Cl` (centres undefined) it is 1.17% (inactive).

As to `CCOc1ccc(-c2cc(C)[n+](CCN(CC)CC)c(-c3ccc(OCC)cc3)c2)cc1`, the inhibition was 4.49% (inactive). The figure for `Cc1ccc(-n2c(C)cc(/C=C3\C(=O)NC(=O)N(C)C3=O)c2C)cc1C` is 2.43% (inactive); for `COc1ccccc1NC(=O)N1C[C@@H]2C[C@@H](C1)c1cccc(=O)n1C2` it is 1.82% (inactive). The figure for `COP(=O)(NS(=O)(=O)c1ccccc1)OC` is -6.51% (inactive).
